Consider 50 compounds from PubChem BioAssay AID588855 (National Center for Advancing Translational Sciences (NCATS), 2011).

In all, about 410,000 compounds went through this assay and about 5,000 (1.2%) were called active. Inconclusive results (about 13%) are left out. The call rests on the fitted dose curve; in most records, active means well fitted inhibition curve with a large enough effect; inconclusive means small, poorly fitted or top-dose-only effect; inactive means no such curve, though single readings can be large or run the other way. Shown is part of a subset that was picked to be rich in actives. Entries that show only a call come without a potency.
Potency means the concentration at half of the fitted maximal effect.

The nature of this assay: qHTS for Inhibitors of TGF-b. Further: nearly all actives have a fitted effect of over 65% in size. Particulars: HepG2 CAGA-GFP TGF-b/SMAD3 reporter, GFP fluorescence, 18 h, TGF-beta stimulated, 500 pg/mL final; series mostly up to 46.1 µM. From the text:
TGF-b is a main component in the TGF-b signaling pathway which plays diverse roles in cellular and development pathways. TGF-b is the mediated by the transcription factors Smads. Although the Smad-dependent pathway is the primary canonical TGF-b signaling node, TGF-b1 can also activate alternative signaling pathways, including those involving MAPK (ERK, JNK and p38). This interaction may mediate or enhance Smad-dependent responses, or can exert Smad-independent effects. The complexity of this signaling cascade allows the TGF-b superfamily to perform unique, overlapping or redundant functions. We believe that targeting the TGF-beta pathway at the Smad-transcription factor level may eliminate the consequences of disrupting the entire pathway and offer specificity without affecting other signaling pathways. Smad3 is the primary transducer of TGF-b's signals and Smad3 regulates many functions attributed to TGF-b signaling. We hypothesize that Smad3 inhibitors will selectively eliminate Smad3-specific TGF-beta signals without undesired off-target effects. We aim to identify Smad3-small molecule antagonists using a quantitative high throughput screening (qHTS) approach.
A high-throughput assay was developed to screen the NIH Molecular Libraries Small Molecule Repository (MLSMR). This is a cell based assay, where TGF-b is tagged with GFP. A counterscreen is run that looks at cytotoxicity (please see summary AID).
MH087449NIH Chemical Genomics Center [NCGC]
NIH Molecular Libraries Probe Centers Network [MLPCN]
Assay Submitter (PI): Sushil Rane, National Institute of […]
Suspensions of trypsinized HEPG2 CAGA-GFP cells were dispensed into white, tissue culture-treated, solid 1536-well plates at 5uL/well (1000 cells/well final concentration) in DMEM medium supplemented with 1% FBS. Plates were incubated at 37 degrees C for 2 hours, after which 23 nL of compounds or DMSO were delivered to each well using a pin tool. One uL of recombinant TGF-beta in DMEM (1% FBS) was then dispensed (500 pg/mL final concentration), and plates were incubated at 37 degrees C for 18 hours. The plates were measured on an Acumen eX3 Explorer plate reader for GFP fluorescence (ex488/em500-530). GFP values were calculated by determining the mean GFP fluorescence of individual cells, and compiling these values for each well to determine a total well GFP signal. The %Activity was determined from the corrected fluorescence values. A titration of the known TGF-B inhibitor SB431542 was included to monitor plate performance, while unstimulated HEPG2 (-TGF-B) control wells were used to normalize %Activity of identified inhibitors; unstimulated wells corresponded to 100%Activity (full inhibition), while stimulated cell controls (+DMSO) were used to normalize 0%Activity (no inhibition).
Concentration-response curves were fitted to the signals arising from the resulting fluorescence. The concentration-effect curves were then classified based on curve quality (r2), response magnitude and degree of measured activity, and compounds were subsequently categorized based on their curve class.
Background: In qHTS, concentration-response curves come from the screen itself.
In the case of `Cc1cc2c(cc1C)N1C(=O)c3cc4ccccc4cc3NC(=O)C1C(=O)N2` (stereo not given), the Potency was 12.6 µM (active).
With `CC(C)CC(=O)Nc1nnc(S(=O)(=O)N(C)c2ccc(Cl)cc2)s1`, the Potency result was “inactive”.
Turning to `CCc1nn(CCCC(=O)NCc2ccccc2OC)c(=O)c2cc3occc3n12`, the Potency entry was “inactive”.
For the compound `Cc1ccc2nc(-c3ccccc3)c(CC3CCCCC3)n2c1`, the Potency entry is “inactive”.
As to `Cc1ccccc1-c1n[nH]c(=S)n1/N=C/c1ccc(-c2ccccc2Br)o1`, the Potency result is “inactive”.
On to `O=C(/C(=C/c1cccc(Cl)c1)c1nc2ccccc2[nH]1)c1ccccc1`, for which the Potency is 3.16 µM (active).
As to `COc1ccc(CCNC(=O)CCCCn2c(=O)c3ccccc3n(Cc3ccccc3)c2=O)cc1OC`, the Potency entry is “inactive”.
Take `CC(C)(C)OC(=O)N(Cc1ccco1)S(=O)(=O)c1ccccc1Br`: the Potency result was “inactive”.
For the compound `CCNS(=O)(=O)c1ccc(NC(=O)Nc2cccc(C(F)(F)F)c2)cc1`, the Potency was 12.6 µM (active).
For the compound `CC(C)=CC(=O)Nc1nnc(-c2ccc(F)cc2)s1`, the Potency entry is “inactive”.
Consider `CC1=C(c2ccc(C)cc2)S(=O)(=O)NC1=NCCCN1CCN(c2cc(C)ccc2C)CC1`, for which the Potency was 20 µM (active).
As to `CCOc1ccc(Cl)cc1-c1cc(C(=O)NCc2cccs2)[nH]n1`, the Potency result is “inactive”.
Under `CCN(CC)S(=O)(=O)c1ccc(N2CCOCC2)c(NC(=O)c2ccc(=O)n(C)n2)c1` stands “inactive”; under `Cc1ccc(NC(=O)CN2C(=O)CC(C)Sc3ccccc32)c(C)c1` (stereo not given), “inactive”.
For the compound `Cc1cc(Br)cn2c(Cc3ccccc3C(F)(F)F)c(C3CCCCC3)nc12`, the Potency entry was “inactive”.
Regarding `CCOC(=O)c1cc2c(=O)n3ccccc3nc2n(CCCOC)c1=NC(=O)C(C)(C)Oc1ccc(Cl)cc1`, the Potency result was “inactive”.
On to `O=C(c1ccco1)N(Cc1cccs1)c1ccc(O)cc1`, for which the Potency result was “inactive”.
Under `Cc1onc(C(=O)Nc2ccc3c(c2)OCO3)c1[N+](=O)[O-]` stands “inactive”.
Consider `Cc1ccc(-c2noc(CSc3nnc(-c4ccncc4)n3-c3ccc(F)cc3)n2)cc1`, for which the Potency entry was “inactive”.
Then `Clc1cccc(N=C2NN=C(c3ccc4c(c3)OCCO4)CS2)c1`, with 10 µM (active).
Turning to `O=C(NC1(C(F)(F)F)N=C(c2ccccc2)N(C2CCCCC2)C1=O)c1ccccc1F` (stereo not given), the Potency entry is “inactive”.
Turning to `Oc1c(Cl)cc(Cl)c(Cl)c1Cc1c(O)c(Cl)cc(Cl)c1Cl`, the Potency was 5.62 µM (active).
Take `O=C(CCc1nc(CN2CCN(S(=O)(=O)c3ccc(F)cc3)CC2)no1)N1CCCCC1`: the Potency result is “inactive”.
Take `CCOC(=O)c1ccc(NC(=O)Cn2c(=O)n(-c3ccc(C)cc3)c(=O)c3c2cnn3C)cc1`: the Potency result is “inactive”.
Then `Nc1ccccc1N`, with “inactive”; and `COc1ccccc1-n1nnnc1SCC(=O)NC(=O)Cc1ccccc1`, with “inactive”; and `CC(C)C(=O)NC(NC(=S)NC1CCS(=O)(=O)C1)C(Cl)(Cl)Cl` (stereo not given), with “inactive”.
Under `CCOc1ccc(NC(=O)c2cc(S(=O)(=O)N3CCCC3)c[nH]2)cc1` stands “inactive”; under `CCOC(=O)c1c(C)[nH]c(C)c1S(=O)(=O)NCC(=O)NCc1cccc(C)c1`, “inactive”.
Regarding `Cc1ccc(-n2nc(C)c3c(C)cc(=O)n(CC(=O)Nc4ccc(C(C)C)cc4)c32)cc1`, the Potency result was “inactive”.
With `COc1ccccc1CSc1ncc(-c2ccc([N+](=O)[O-])cc2)[nH]1`, the Potency was 12.6 µM (active).
Regarding `Cc1ccc(Cn2c(CNC(=O)Cc3cccc(C)c3)nc3cccnc32)cc1`, the Potency entry was “inactive”.
Then `CCCc1nn2c(=O)cc(COC(=O)c3ccc(NC(=O)C(C)Oc4ccccc4)cc3)nc2s1` (stereo not given), with “inactive”.
For the compound `CCc1nccn1S(=O)(=O)c1cc(Br)ccc1Br`, the Potency entry was “inactive”.
On to `O=C(O)C1CCN(c2ccc([N+](=O)[O-])cc2[N+](=O)[O-])CC1`, for which the Potency entry is “inactive”.
On to `CC(C)c1ccc(OCC(=O)N(Cc2ccc(N(C)C)cc2)C2CCS(=O)(=O)C2)cc1` (stereo not given), for which the Potency entry was “inactive”.
Turning to `CCCCS(=O)(=O)c1oc(-c2cccs2)nc1S(=O)(=O)c1ccccc1`, the Potency is 3.16 µM (active).
For `Cc1ccc(C2C=C(c3ccc(Cl)cc3)Nc3nc(NC(=O)CCC(=O)O)nn32)cc1` (stereo not given), the Potency result was “inactive”.
For the compound `O=C(c1cnn2c1NC(=C1CC1)C=C2C(F)F)N1CCc2ccccc2C1`, the Potency entry is “inactive”.
Consider `Cc1nc(SCC(=O)Nc2ccc(C(=O)O)cc2)n[nH]1`, for which the Potency result was “inactive”.
Then `CCN(CC)S(=O)(=O)c1ccc(N2CCCC2)c(NC(=O)c2ccc([N+](=O)[O-])o2)c1`, with 11.2 µM (active); and `Cc1nc2nc(SCC(=O)NC3CCC(C)CC3)nn2c(C)c1Cc1ccccc1Cl` (stereo not given), with “inactive”; and `COC(=O)c1ccc(C2CC(=O)Nc3cc(OC)c(OC)cc32)cc1` (stereo not given), with “inactive”.
Turning to `Cc1ccc(-n2c(SCC(=O)N3c4ccccc4Sc4ccccc43)nnc2-c2ccncc2)cc1`, the Potency result was “inactive”.
As to `COc1ccc(C(=O)COC(=O)CCCC(=O)Nc2cc(C(F)(F)F)ccc2Cl)cc1`, the Potency result is “inactive”.
Take `CCOc1ccc(CNC(=O)c2ccc3nc(CC)c(CC)nc3c2)cc1OC`: the Potency entry is “inactive”.
On to `COc1cc(C(=O)N2CCC(c3ccncc3)CC2)cc(OC)c1OC`, for which the Potency entry was “inactive”.
For the compound `CCc1ccc(CNC(=O)C2CCN(c3nn4cc(-c5ccc(F)cc5)nc4s3)CC2)cc1`, the Potency result is “inactive”.
Then `COc1ccc(CN2CCC(=O)c3ccccc3S2(=O)=O)cc1`, with “inactive”; and `Cc1ccc(C(=O)NC23CC4CC(CC(C4)C2)C3)c(Cl)c1`, with “inactive”.
